# ± gives the standard deviation.
# Test system: MILI (PIWIL2) piRISC loaded with L1MC piRNA (26 nt)
# Experiment: pre-steady-state target cleavage rate (min^-1); guide: L1MC piRNA 5'p-UAACUAAAUACUAUGCAAGCUGUAGG; MIWI and MILI are mouse PIWI proteins and EfPiwi is from a freshwater sponge; tags in brackets are library labels; higher = faster piRNA-guided slicing of the target
# Conditions: auxiliary factor: 500 nM mouse GTSF1
# Method in brief: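 In this Cleave-'n-Seq assay, uncleaved targets were sequenced and normalised to depth and to weakly complementary targets. They came from a transcribed, DNA-blocked target RNA library […] mixed with 1 nM active affinity-purified piRISC carrying one synthetic guide, with or without 500 nM GTSF1 partner protein, in HEPES–potassium acetate buffer at 33 °C for 0–8 or 0–960 min. After three trials were pooled and k3 was capped at 0.0001 min^-1, the pre-steady-state cleavage rate was obtained from a burst-and-steady-state fit.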
# 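Also: 1 nM active piRISC with 0.1 nM target library at 33 °C single turnover.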
row,Sequence,pre-steady-state target cleavage rate
1,UCCUCCUACAGCUUGCAUAGAUUUUUCAAA,0.0441 ± 0.013
2,UCCUGGAUGUCCUUGCUUAGUAUUUAGUAA,0.0426 ± 0.013
3,UCCUGGUAGAGCUUGCAUAGUAUUUUCAAA,0.00621 ± 0.0031
4,UCCUGGUACAGCUUGCAAAGUAUUUACAAA,0.0115 ± 0.0055
5,UCCUGGAUGUCCUUGCAUAGUAAUUAGUAA,0.0241 ± 0.0076
6,UCCUGGAUGAGCUUGCAUAGUAUAUUAGUUA,0.158 ± 0.017
7,UCCUGGUACAGCAUGCAUAGUAUUUACAAA,0.127 ± 0.033
8,UCCUGGAUCAGCUUGCAUAGUAUAUUCAAA,0.0428 ± 0.01
9,UCCUGGAUCAGCUUGCAUAGUAUUAUGUAA,0.00562 ± 0.0035
10,UCCUGGAUGAGCUUGCAUAGUAUAAAGUAA,0.0682 ± 0.02
11,UCCUGCUACAGCUUGCAUAGUAUUUAGUAUA,0.292 ± 0.044
12,UCCUCCUACAGCUUGCAUACGUAUUUAGUUA,0.00561 ± 0.0046
13,UCCUCCUAGAGCUUGCAUAGUAUUUUCAAA,0.0731 ± 0.019
14,UCCUCCUACAGCUUGCAUAGUUAAUAGAAA,0.00946 ± 0.0043
15,UCCUGGAUGUCGAUGACAUAGUAUUUAGUUA,0.015 ± 0.0059
16,UCCUGGAUCACGUUGCAUAGUAUUUACAAA,0.0591 ± 0.015
17,UCCUGGAUGUCCUUGGCAUAGUAUUUAGUUA,0.566 ± 0.19
18,UCCUGGAUGUCCUUGCAUAGUAUUUCAGUUA,0.0665 ± 0.022

row,Sequence,pre-steady-state target cleavage rate
1,UCCUGGAUGUGCUUGCAUAGUUAAUAGUUA,0.00482 ± 0.0042
2,UCCUGGAUGAGCUUGCAUGUAUUUAGUUA,0.0097 ± 0.004
3,UCCUGCUAGAGCUUGCAUAGUAUUUAGAAA,0.205 ± 0.042
4,UCCUGGUACAGCUUGCAUUAGUAUUUAGUUA,0.017 ± 0.0074
5,UCCUGGUACUGCUUGCAUAGUAUUAAGUUA,0.15 ± 0.035
6,UCCUGGUACAGCUUGCAAAGUAUUUACUUA,0.0515 ± 0.015
7,UCCUGGAUCAGCUUGCAUAGUAAUUACAAA,0.145 ± 0.04
8,UCCUCCUACAGCUACGAUAGUAUUUAGUAA,0.174 ± 0.024
9,UCCUGGAUGAGCUUGCAUAGUUUAUAGUUA,0.0127 ± 0.0052
10,UCCUGGAUGUGCUUGCAUUGAAUUUAGUUA,0.00465 ± 0.0038
11,UCCUGGAUGUGCUUCGUUAGUAUUUAGUUA,0.00476 ± 0.0034
12,UCCUGGUUCAGCUUGCAUAGUAUUUACAAA,0.0698 ± 0.021
13,UCCUGGAUGUCCUUGCAAUCUAUUUAGUUA,0.00463 ± 0.0037
14,UCCUCCUACAGCUUGCAUGAGUAUUUAGUUA,0.011 ± 0.0056
15,UCCUGGAACAGCUUGCAUAGUAUUUUCUAA,0.0162 ± 0.0068
16,UCCUGGAUGAGCUUGCAUAGUUUUUAGUAA,0.0181 ± 0.0068
17,UCCUGGUACAGCUAGCAUAGUAUUUACUUA,0.0934 ± 0.023
18,UCCUGGAUGUCGAUGCAUAGUAUUGAGUUA,0.0608 ± 0.013

# Same assay, conditions: auxiliary factor: none (no GTSF1)
row,Sequence,pre-steady-state target cleavage rate
1,UCCUGGAUGUCGAACCAUACUAUUUAGUUA,< 0.0001
2,UCCUGGAUGUGCUUGCAUACUUUUUAGUUA,0.0037 ± 0.0027
3,UCCUGGAUGUCGAACGUUAGUUAUUUAGUUA,< 0.0001
4,UCCUGGAUGUCGAAGCAUAGUAAUAAGUUA,< 0.0001
